What all share (details): treatment time: 24 h
In one assay the test system is HepG2-ACTB-RAB5A. Briefly: lowest phenotypically active concentration; higher = less potent. The essentials:
(§1)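 Cells from fifteen gene-edited reporter lines (A549, HepG2 and WPMY1) were treated for 24 h at 0.3, 1, 3 or 9 µM and imaged live, four wells per condition. Features were normalised per well to solvent control wells. A condition deviated if ≥3 of 4 wells passed the 95th percentile of control Euclidean distances and was reproducible if its median replicate Pearson correlation beat the 95th percentile of non-replicates; phenotypic activity needed both.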

The next assay relates to HepG2-CANX-COX4. The assay is described as above. The essentials: as §1
In a further assay the test system is HepG2-TP53BP1-CLTA. The description is as above. The essentials:
as §1

In another assay the test system is HepG2-TUBA1B-RELA. The description is as above. The essentials: as §1
The subject of assay [1] is WPMY1-ACTB-RAB5A. The assay is described as above. In a few lines:
as §1

The test system of a further assay is WPMY1-CANX-COX4. The description is as above. In a few lines:
as §1

The subject of a further assay is WPMY1-GM130-SQSTM1. The description is as above. The essentials:
as §1

A further assay has as its system WPMY1-TP53BP1-CLTA. The description is as above. The essentials:
as §1

A further assay concerns WPMY1-TUBA1B-RELA. Described as above. The essentials: as §1
Assay [2] relates to WPMY1-ACTB-RAB5A. Kind of assay: phenotypically active (imaging signature differs from DMSO and reproducible) at any of 0.3-9 uM (binary (1 = active, 0 = inactive)); higher = active. The essentials: as §1

Counter-ions that a name gives are not always drawn.

Results on ten molecules are retold here after the supplement of paper PMC7411054.

As for `O=C(O)c1ccc(Nc2ncc3c(n2)-c2ccc(Cl)cc2C(c2c(F)cccc2F)=NC3)cc1`, the “lowest phenotypically active concentration” value with HepG2-ACTB-RAB5A is ≤ 0.3 µM; with HepG2-CANX-COX4, ≤ 0.3 µM; in the assay on HepG2-TP53BP1-CLTA it was ≤ 0.3 µM; in the assay with HepG2-TUBA1B-RELA, ≤ 0.3 µM; in the assay on WPMY1-ACTB-RAB5A [1], ≤ 0.3 µM; in the assay on WPMY1-CANX-COX4 it was 3 µM. The “lowest phenotypically active concentration” value is 9 µM in the assay on WPMY1-GM130-SQSTM1, ≤ 0.3 µM with WPMY1-TP53BP1-CLTA and ≤ 0.3 µM with WPMY1-TUBA1B-RELA. In the assay on WPMY1-ACTB-RAB5A [2], the phenotypically active is 1 (active).
Consider `O=C(Nc1ccc(-c2ccnc(Nc3ccc(N4CCOCC4)cc3)n2)cc1)[C@@H]1CCCN1`, for which the “lowest phenotypically active concentration” value was 3 µM in the assay with HepG2-ACTB-RAB5A; 3 µM in the assay with HepG2-CANX-COX4; 9 µM with HepG2-TP53BP1-CLTA; 3 µM in the assay on HepG2-TUBA1B-RELA; 3 µM in the assay on WPMY1-ACTB-RAB5A [1]; 3 µM in the assay with WPMY1-CANX-COX4. In addition, the “lowest phenotypically active concentration” value with WPMY1-GM130-SQSTM1, in the assay with WPMY1-TP53BP1-CLTA and with WPMY1-TUBA1B-RELA was 3 µM each time. For the same molecule, in the assay with WPMY1-ACTB-RAB5A [2], the phenotypically active was 1 (active).
With `Cc1ccc(C(=O)N(CCCN)[C@@H](c2nc3cc(Cl)ccc3c(=O)n2Cc2ccccc2)C(C)C)cc1` [Ispinesib], the “lowest phenotypically active concentration” value in the assay on HepG2-ACTB-RAB5A is ≤ 0.3 µM; with HepG2-CANX-COX4 it was ≤ 0.3 µM; in the assay on HepG2-TP53BP1-CLTA, ≤ 0.3 µM; in the assay on HepG2-TUBA1B-RELA it was ≤ 0.3 µM; with WPMY1-ACTB-RAB5A [1] it was ≤ 0.3 µM; with WPMY1-CANX-COX4, 3 µM. Further, the “lowest phenotypically active concentration” value in the assay with WPMY1-GM130-SQSTM1, in the assay on WPMY1-TP53BP1-CLTA and in the assay on WPMY1-TUBA1B-RELA was ≤ 0.3 µM each time. For the same molecule, the phenotypically active in the assay with WPMY1-ACTB-RAB5A [2] is 1 (active).
Regarding `O=C(Nc1cccc(Cl)c1)Nc1ncc(CCNc2ncnc3ccsc23)s1` [SNS 314 mesylate], the “lowest phenotypically active concentration” value with HepG2-ACTB-RAB5A, with HepG2-CANX-COX4, with HepG2-TP53BP1-CLTA, in the assay on HepG2-TUBA1B-RELA, in the assay with WPMY1-ACTB-RAB5A [1] and with WPMY1-CANX-COX4 was ≤ 0.3 µM each time. Moreover, the “lowest phenotypically active concentration” value in the assay on WPMY1-GM130-SQSTM1, in the assay with WPMY1-TP53BP1-CLTA and in the assay on WPMY1-TUBA1B-RELA was ≤ 0.3 µM each time. Moreover, the phenotypically active with WPMY1-ACTB-RAB5A [2] is 1 (active).
For `COc1ccc(-c2ccc3ncc4c(c3c2)n(-c2ccc(N3CCNCC3)c(C(F)(F)F)c2)c(=O)n4C)cn1`, the “lowest phenotypically active concentration” value in the assay with HepG2-ACTB-RAB5A, in the assay with HepG2-CANX-COX4, in the assay with HepG2-TP53BP1-CLTA, in the assay on HepG2-TUBA1B-RELA, in the assay on WPMY1-ACTB-RAB5A [1] and in the assay on WPMY1-CANX-COX4 was ≤ 0.3 µM throughout. Further, the “lowest phenotypically active concentration” value with WPMY1-GM130-SQSTM1, in the assay on WPMY1-TP53BP1-CLTA and with WPMY1-TUBA1B-RELA was ≤ 0.3 µM each time. For the same molecule, in the assay on WPMY1-ACTB-RAB5A [2], the phenotypically active is 1 (active).
For `COc1ccc(N(C)c2nc(C)nc3ccccc23)cc1` [MPC 6827 hydrochloride], the “lowest phenotypically active concentration” value with HepG2-ACTB-RAB5A, in the assay with HepG2-CANX-COX4, with HepG2-TP53BP1-CLTA, in the assay on HepG2-TUBA1B-RELA, in the assay on WPMY1-ACTB-RAB5A [1] and in the assay on WPMY1-CANX-COX4 was ≤ 0.3 µM in each case. In addition, the “lowest phenotypically active concentration” value with WPMY1-GM130-SQSTM1, in the assay on WPMY1-TP53BP1-CLTA and with WPMY1-TUBA1B-RELA was ≤ 0.3 µM each time. Also, in the assay on WPMY1-ACTB-RAB5A [2], the phenotypically active was 1 (active).
`CN(C)c1ccc(C(=O)NCCCCCCC(=O)NO)cc1`: the “lowest phenotypically active concentration” value in the assay on HepG2-ACTB-RAB5A was ≤ 0.3 µM; in the assay with HepG2-CANX-COX4, ≤ 0.3 µM; in the assay with HepG2-TP53BP1-CLTA it was 1 µM; in the assay on HepG2-TUBA1B-RELA, ≤ 0.3 µM; with WPMY1-ACTB-RAB5A [1] it was 1 µM; in the assay on WPMY1-CANX-COX4, ≤ 0.3 µM. In addition, the “lowest phenotypically active concentration” value with WPMY1-GM130-SQSTM1, in the assay on WPMY1-TP53BP1-CLTA and with WPMY1-TUBA1B-RELA was ≤ 0.3 µM in each case. Moreover, in the assay on WPMY1-ACTB-RAB5A [2], the phenotypically active was 1 (active).
For `Nc1nc(Cl)nc2c1ncn2[C@H]1C[C@H](O)[C@@H](CO)O1` [cladribine], the “lowest phenotypically active concentration” value was ≤ 0.3 µM in the assay with HepG2-ACTB-RAB5A; ≤ 0.3 µM in the assay with HepG2-CANX-COX4; ≤ 0.3 µM in the assay on HepG2-TP53BP1-CLTA; ≤ 0.3 µM with HepG2-TUBA1B-RELA; 1 µM in the assay on WPMY1-ACTB-RAB5A [1]; 9 µM with WPMY1-CANX-COX4. In addition, the “lowest phenotypically active concentration” value worked out at 3 µM in the assay on WPMY1-GM130-SQSTM1, 1 µM with WPMY1-TP53BP1-CLTA and 1 µM with WPMY1-TUBA1B-RELA. Moreover, the phenotypically active with WPMY1-ACTB-RAB5A [2] is 1 (active).
Turning to `Cc1n[nH]c2ccc(-c3cncc(OC[C@@H](N)Cc4ccccc4)c3)cc12`, the “lowest phenotypically active concentration” value in the assay on HepG2-ACTB-RAB5A, with HepG2-CANX-COX4, in the assay with HepG2-TP53BP1-CLTA, with HepG2-TUBA1B-RELA, with WPMY1-ACTB-RAB5A [1] and with WPMY1-CANX-COX4 was ≤ 0.3 µM in each case. The “lowest phenotypically active concentration” value in the assay on WPMY1-GM130-SQSTM1, in the assay on WPMY1-TP53BP1-CLTA and with WPMY1-TUBA1B-RELA was ≤ 0.3 µM in each case. The phenotypically active in the assay on WPMY1-ACTB-RAB5A [2] is 1 (active).
Take `O=C(CCCCCCC(=O)Nc1cccnc1)NO` [Pyroxamide]: the “lowest phenotypically active concentration” value amounted to 3 µM in the assay with HepG2-ACTB-RAB5A; 3 µM in the assay with HepG2-CANX-COX4; 3 µM in the assay on HepG2-TP53BP1-CLTA; 3 µM with HepG2-TUBA1B-RELA; 9 µM in the assay with WPMY1-ACTB-RAB5A [1]; 3 µM in the assay on WPMY1-CANX-COX4. For the same molecule, the “lowest phenotypically active concentration” value in the assay on WPMY1-GM130-SQSTM1, in the assay on WPMY1-TP53BP1-CLTA and in the assay on WPMY1-TUBA1B-RELA was 3 µM each time. In addition, the phenotypically active in the assay with WPMY1-ACTB-RAB5A [2] was 1 (active).
